Assay results reported in PubChem BioAssay (NCI).
About 83,000 compounds went through this panel and 20% of them were active in at least one assay; those are over-represented in the sample as a whole.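 For each line, cells grew in 96-well plates with the test compound present at a single concentration for 48 hours.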 A number with no mark means an inactive call. Calls of active or inactive are those of the source. Rule for the calls: active = growth percent below 10; inactive = the rest.

Tested on: MDA-MB-468 breast
Test: NCI-60 one-dose screen, 48 h (100 = growth as untreated, 0 = no growth, -100 = all killed)
Settings: 10 µM unless noted

Row | SMILES | growth
1 | O=C(Cn1c(-c2ccc([N+](=O)[O-])cc2)nc2ccccc21)NNC(=O)c1cccnc1 | -12.6% (active)
2 | O=[N+]([O-])/C(=C/c1ccccc1)c1ccccc1 | 99%
3 | CCOC(=O)c1cnn2c3ccccc3n(S(=O)(=O)c3ccc(OC)cc3)c12 | -12.1% (active)
4 | CCCCn1c(=O)[nH]c(N)c([C@@H]2c3c([nH]c(=O)n(CCCC)c3=O)Oc3ccc4ccccc4c32)c1=O | 113%
5 | O=C(O)c1cn(C2CC2)c2cc(N3CCN(Cc4cc(Cl)ccc4O)CC3)c(F)cc2c1=O | 81.9%
6 | CCOC(=O)C(=O)C(C(=O)OCC)c1ccccc1 (stereo not given) | 111%
7 | Cc1c(Cl)cccc1NC(=O)c1sc2nc3c(cc2c1N)CN(Cc1ccccc1)CC3 | 29.1%
8 | N#Cc1c(-c2ccccc2)cc(-c2ccccc2)n(CCCC(=O)Nc2ccccc2N)c1=O | 14.9%
9 | CCCCOc1nc2ccccc2cc1/C=C/c1cc(/C=C/c2cc3ccccc3nc2OCCCC)n(-c2ccccc2)n1 | 104%
10 | O=C1NC(=S)NC(=O)C1=Cc1cccc(C=C2C(=O)NC(=S)NC2=O)c1 | 103%
11 | Clc1ccc2c(c1)C(Br)c1cc(Cl)cc(Cl)c1-2 (stereo not given) | 96.7%
12 | COC(C(=O)[C@@H](O)[C@@H](C)O)[C@@H]1Cc2cc3cc(O[C@H]4C[C@@H](O[C@H]5C[C@@H](O)[C@H](O)C(C)O5)[C@H](O)C(C)O4)cc(O)c3c(O)c2C(=O)[C@H]1O[C@H]1C[C@@H](O[C@H]2C[C@@H](O[C@H]3C[C@@H](OC)[C@H](O)C(C)O3)[C@@H](O)C(C)O2)[C@H](O)C(C)O1 (stereo not given in full) | 59.3%
13 | COc1ccccc1S(=O)(=O)Nc1ccc2c3c(cc(-c4cnn(C)c4)nc13)C(=O)N2C | 23.1%
14 | NCCNc1nc(Nc2ccc(-c3nc4ccccc4[nH]3)cc2)c2cn[nH]c2n1 | 57.2%
15 | CC(C)(C)c1nc(-c2cccc(NS(=O)(=O)c3c(F)cccc3F)c2F)c(-c2ccnc(N)n2)s1 | 140%
